The source of these data is PubChem BioAssay (NCI).

Compounds without any hit were thinned out: in the full panel of roughly 83,000, 20% have a hit.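 Compound tested at a single concentration for 48 hours in 96-well plates; a percent growth value below 10 was scored as active.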 Values without a mark were called inactive. Calls of active or inactive are those of the source.

Test in all cases: NCI-60 one-dose screen, 48 h (100 = growth as untreated, 0 = no growth, -100 = all killed)
Holding throughout (settings): 10 µM unless noted

The test system of experiment [1] is T-47D breast.
Experiment [2] has as its system BT-549 breast.
The subject of experiment [3] is MDA-MB-435 melanoma.
Experiment [4] relates to SW-620 colon.
For experiment [5], the system named is MCF7 breast.
In experiment [6] the test system is HCT-116 colon.
For experiment [7], the system named is HCC-2998 colon.
Experiment [8] relates to KM12 colon.

`Cc1nn(-c2nc3ccccc3[nH]2)c2c1C(c1ccc3c(c1)OCO3)CC(=O)N2` (configuration not stated): the growth was 45.6% in experiment [1]; 49.4% in experiment [2]; 5.5% (active) in experiment [3]; 10.8% in experiment [4]; 17.4% in experiment [5]; 6.24% (active) in experiment [6]. For the same compound, the growth is 63.6% in experiment [7] and 1.53% (active) in experiment [8].

`Nc1c(C(=O)Nc2ccccc2Cl)sc2nc3c(cc12)CCCCCC3`: the growth in experiment [1] was 41.4%; in experiment [2] it was 39.8%; in experiment [3] it was -16.1% (active); in experiment [4], 34.3%; in experiment [5] it was 13.8%; in experiment [6], 19.2%. In addition, the growth in experiment [7] was 33%; in experiment [8] it was 29.2%.

In the case of `Cc1nn(-c2ccccc2)c2nc(C)n(-c3ccc(Br)cc3)c(=O)c12`, the growth in experiment [1] is 23.4%; in experiment [2], 50.7%; in experiment [3], -5.13% (active); in experiment [4], 22.6%; in experiment [5], 13.4%; in experiment [6], 15.7%. For the same compound, the growth in experiment [7] is 32.6%; in experiment [8], 43.1%.

For `CC(C)[C@@H]1CC[C@]2(C(=O)NCCCCN=C(N)N)CC[C@]3(C)[C@H](CC[C@@H]4[C@@]5(C)CCC(=O)C(C)(C)[C@@H]5CC[C@]43C)[C@@H]12`, the growth in experiment [1] is 37.4%; in experiment [2], 90.5%; in experiment [3], 56.2%; in experiment [4] it was 71.3%; in experiment [5], 33.5%; in experiment [6], 72.9%. Moreover, the growth in experiment [7] is 53.7%; in experiment [8], 40.9%.

With `COc1c2ccccc2c(OC)c2[nH]c(=O)ccc12`, the growth in experiment [1] was 67.8%; in experiment [2], 26.7%; in experiment [3], -67.2% (active); in experiment [4], 61.7%; in experiment [5] it was 42.2%; in experiment [6], 57.6%. Also, the growth is 81% in experiment [7] and 36.2% in experiment [8].

Consider `CC/C(=C(\c1ccc(O)cc1)c1ccc(OCCN(C)CCN(C)C(=O)CCCCC(=O)c2c(C)[nH]c(/C=C3\N=C(c4ccc[nH]4)C=C3OC)c2C)cc1)c1ccccc1`, for which the growth in experiment [1] was 62.4%; in experiment [2], 91.5%; in experiment [3], 88%; in experiment [4] it was 88%; in experiment [5] it was 41.3%; in experiment [6] it was 56.3%. Further, the growth in experiment [7] is 97%; in experiment [8] it was 68.6%.

On to `CCOC(=O)c1cnc2cc(Cl)c(F)cc2c1Nc1cccc(NS(C)(=O)=O)c1`, for which the growth was 93.5% in experiment [1]; 105% in experiment [2]; 104% in experiment [3]; 94.1% in experiment [4]; 92.5% in experiment [5]; 86.5% in experiment [6]. For the same compound, the growth in experiment [7] is 98.4%; in experiment [8], 93.8%.

In the case of `C#Cc1nc(Nc2cc(C)[nH]n2)c2ccccc2n1`, the growth in experiment [1] was -36.8% (active); in experiment [2], -34.9% (active); in experiment [3] it was -75.5% (active); in experiment [4] it was -25.6% (active); in experiment [5], -25.8% (active); in experiment [6] it was -12.7% (active). The growth in experiment [7] was -91% (active); in experiment [8], -73.1% (active).

Regarding `CCc1ccccc1NC(=O)c1sc2nc3c(cc2c1N)C(=O)CCC3`, the growth in experiment [1] was 23.2%; in experiment [2], 48%; in experiment [3] it was -56.6% (active); in experiment [4], 25.7%; in experiment [5] it was 8.92% (active); in experiment [6], 26.1%. The growth in experiment [7] is 24%; in experiment [8], 25.4%.

Consider `CC(C)C1=C[C@@]23CC[C@@H]4[C@](C)(CCC[C@@]4(C)C(=O)OCC#CCN4CCCC4)[C@H]2C[C@@H]1[C@H]1C(=O)OC(=O)[C@H]13`, for which the growth in experiment [1] is 73.9%; in experiment [2], 87.7%; in experiment [3], 102%; in experiment [4], 109%; in experiment [5], 84.7%; in experiment [6] it was 88.8%. In addition, the growth was 108% in experiment [7] and 87.3% in experiment [8].

As for `C(=N\Nc1ccccn1)/c1ccccn1`, the growth is 22.8% in experiment [1]; -16.8% (active) in experiment [2]; 33.6% in experiment [3]; 37.4% in experiment [4]; 12.4% in experiment [5]; 4.73% (active) in experiment [6]. For the same compound, the growth was 19.2% in experiment [7] and 29.6% in experiment [8].

With `CCOC(=O)CC(C)=N`, the growth in experiment [1] is 109%; in experiment [2] it was 103%; in experiment [3], 113%; in experiment [4] it was 101%; in experiment [5], 95.6%; in experiment [6], 102%. Further, the growth was 117% in experiment [7] and 120% in experiment [8].

`COc1cccc(/C=C\C(=O)c2ccccc2)c1`: the growth in experiment [1] was 56.5%; in experiment [2] it was 97.4%; in experiment [3], 72.9%; in experiment [4], 15%; in experiment [5], 11.5%; in experiment [6] it was 16.2%. In addition, the growth in experiment [7] is 104%; in experiment [8], 8.52% (active).

As to `Clc1ccc(-c2nnc(COc3ccccc3Cl)o2)cc1`, the growth in experiment [1] is 69.9%; in experiment [2], 89.4%; in experiment [3], 58.4%; in experiment [4] it was 91.1%; in experiment [5], 78.7%; in experiment [6], 51.7%. The growth in experiment [7] was 86.8%; in experiment [8], 82.4%.
